Calls of active or inactive are those of the source. Unless noted, the rule behind the calls is not given here.

In assay [1] the test system is Wnt5a (protein binding on small-molecule microarray). The assay is described as follows: Wnt5a binders on small-molecule microarray, primary screen, biophysical, 635/667 nm fluorescence (AID 1142).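 Note: fluorescence read at 667 nm with signal to noise per printed feature.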 As to conditions: 635 nm fluorescence, higher = more signal.
A short description of assay [2]: cell viability in Huh7 cells, primary screen, cytotoxicity control for HCV replication inhibitor project, CellTiter-Glo luminescence, basal, 48 h (AID 1143).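 Note: Huh7 hepatoma cells carrying a hepatitis C replication reporter with no stimulus; test concentration not given here.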 As to conditions: Huh7 HCV replicon, higher = more signal, called active from +8 up or from −8 down. For orientation: In ATP-based viability assays light output follows the ATP content of the culture.
The nature of assay [3]: P. aeruginosa biofilm formation inhibitors, primary screen, PAO1 strain, BacTiter-Glo luminescence, LB-PBS (AID 1144). As to conditions: 12 h, higher = more signal.
A short description of assay [4]: CREB reporter modulators without forskolin, primary screen, cell-based, PC12, CRE-LacZ reporter, unstimulated (AID 1145). As to conditions: no forskolin, luminescence, 4.5 h, higher = more signal, called active from +8 up or from −8 down.
Assay [5] is described as follows: CREB reporter modulators under forskolin, primary screen, cell-based, PC12, CRE-LacZ reporter, forskolin-stimulated (AID 1146).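 Note: PC12 cells with 6xCRE LacZ reporter stimulated by forskolin 10 µM; beta-galactosidase reporter signal reflecting CREB driven transcription.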 As to conditions: luminescence, 4.5 h, higher = more signal, called active from +8 up or from −8 down.
Assay [6] has as its target Streptavidin (Streptomyces avidinii) (UniProt P22629). The assay can be described thus: streptavidin binders on small-molecule microarray, primary screen, artefact control for SMM compound annotation, biophysical, 635/667 nm fluorescence (AID 1147).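 Note: signal reflects streptavidin binding to arrayed compounds as a control protein.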 Conditions: streptavidin binding, higher = more signal.
The nature of assay [7]: small-molecule binders of probe aInhba, primary screen, biochemical, small-molecule microarray, 635/667 nm fluorescence (AID 1148).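 Note: score merges 667nm spot fluorescence with signal-to-noise for antibody binding to printed compounds.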 As to conditions: higher = more signal.
For assay [8], the target named is Torsin-1A (Homo sapiens) (UniProt O14656). The assay is described as follows: torsin A binders from cell lysate, primary screen, small-molecule microarray, wild-type, 635/667 nm (AID 1149). As to conditions: COS7 hTOR1A-WT lysate, 635 nm fluorescence, higher = more signal.
Chain of Torsin-1A (Homo sapiens) (O14656 whole entry, looked up): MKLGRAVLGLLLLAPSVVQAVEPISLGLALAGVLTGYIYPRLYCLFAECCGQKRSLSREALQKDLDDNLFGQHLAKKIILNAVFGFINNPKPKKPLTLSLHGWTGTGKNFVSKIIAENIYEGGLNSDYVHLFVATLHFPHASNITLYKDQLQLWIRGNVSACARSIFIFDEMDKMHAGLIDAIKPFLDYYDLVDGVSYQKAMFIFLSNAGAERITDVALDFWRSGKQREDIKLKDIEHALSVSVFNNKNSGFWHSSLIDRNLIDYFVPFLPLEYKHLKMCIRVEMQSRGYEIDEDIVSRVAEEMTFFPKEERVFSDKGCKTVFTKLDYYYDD
Assay [9] has the same target. The assay can be described thus: small-molecule binders of mutant TOR1A in lysate, primary screen, cell lysate, small-molecule microarray, COS7 lysate, 635/667 nm fluorescence (AID 1150).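 Note: score pools 667 nm emission and signal to noise measuring lysate protein binding.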 Conditions: COS7 hTOR1A mutant lysate, 635 nm fluorescence, higher = more signal.
The test system of assay [10] is Sonic hedgehog protein (Shh). The assay is described as follows: small-molecule binders of Shh protein, primary screen, biochemical, small-molecule microarray, 635/667 nm fluorescence (AID 1151).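 Note: Shh protein binding to compounds spotted on small-molecule microarray slides; score combines spot fluorescence intensity with signal-to-noise across triplicate slides.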 Conditions: small-molecule microarray binding, 635 nm fluorescence; higher = more signal.
Assay [11] is described as follows: E. coli DRC41 culture turbidity changes, primary screen, E. coli filamentation inducer project, strain DRC41, OD650, 48 h (AID 1152).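 Note: E. coli MC1000 strain DRC41 lacking acrAB efflux pump and sulA.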 Conditions: E. coli DRC41 (acrAB sulA), higher = more signal, called active from +8 up or from −8 down.
Assay [12] can be described thus: small-molecule binders of probe aLefty1, primary screen, biochemical, small-molecule microarray, 635/667 nm fluorescence (AID 1153).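 Note: score merges spot fluorescence with signal-to-noise ratio from the scanned slide images.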 As to conditions: higher = more signal.
Assay [13] can be described thus: PSAC antagonists in infected red cells, primary screen, cell-based, P. falciparum Indochina, OD700, 1 h (AID 1154). Conditions: P. falciparum Indochina infected RBC osmotic lysis, higher = more signal, called active from +8 up or from −8 down.
A short description of assay [14]: PSAC antagonists in infected red cells, primary screen, cell-based, P. falciparum Indochina, OD700, 2 h (AID 1155).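 Note: lysis reports solute entry through the parasite surface anion channel PSAC; channel blockers reduce lysis of infected cells.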 Conditions: P. falciparum Indochina infected erythrocytes, osmotic lysis OD700; higher = more signal, called active from +8 up or from −8 down.
Assay [15] is described as follows: osmotic lysis modulators in infected erythrocytes, primary screen, PSAC antagonist project, cell-based, P. falciparum Indochina, OD700, 3 h (AID 1156). Conditions: higher = more signal, called active from +8 up or from −8 down.
The nature of assay [16]: PSAC antagonists in infected red cells, primary screen, cell-based, P. falciparum Indochina, OD700, 18 h (AID 1157). As to conditions: P. falciparum Indochina infected erythrocytes, osmotic lysis OD700, 18 h; higher = more signal, called active from +8 up or from −8 down.
The nature of assay [17]: modulators of S6 phosphorylation in cells, primary screen, cell-based, A549, cytoblot, luminescence, serum-stimulated (AID 1158).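 Note: serum-stimulated A549 lung adenocarcinoma cells; signal is phosphorylated S6 detected by cytoblot immunostaining with HRP secondary.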 Conditions: A549 phospho-S6 cytoblot, 5 h, higher = more signal.
The target of assay [18] is NADPH oxidase 2 (Homo sapiens) (UniProt P04839). The assay can be described thus: NOX2-dependent H2O2 signal modulators, primary screen, NOX inhibitor project, cell-based, HEK293-NOX2, PMA-stimulated, Amplex Red fluorescence (AID 1159). Note: test concentration not given here. As to conditions: 45 min, higher = more signal, called active from +8 up or from −8 down.
Chain of NADPH oxidase 2 (Homo sapiens) (P04839 whole entry, looked up): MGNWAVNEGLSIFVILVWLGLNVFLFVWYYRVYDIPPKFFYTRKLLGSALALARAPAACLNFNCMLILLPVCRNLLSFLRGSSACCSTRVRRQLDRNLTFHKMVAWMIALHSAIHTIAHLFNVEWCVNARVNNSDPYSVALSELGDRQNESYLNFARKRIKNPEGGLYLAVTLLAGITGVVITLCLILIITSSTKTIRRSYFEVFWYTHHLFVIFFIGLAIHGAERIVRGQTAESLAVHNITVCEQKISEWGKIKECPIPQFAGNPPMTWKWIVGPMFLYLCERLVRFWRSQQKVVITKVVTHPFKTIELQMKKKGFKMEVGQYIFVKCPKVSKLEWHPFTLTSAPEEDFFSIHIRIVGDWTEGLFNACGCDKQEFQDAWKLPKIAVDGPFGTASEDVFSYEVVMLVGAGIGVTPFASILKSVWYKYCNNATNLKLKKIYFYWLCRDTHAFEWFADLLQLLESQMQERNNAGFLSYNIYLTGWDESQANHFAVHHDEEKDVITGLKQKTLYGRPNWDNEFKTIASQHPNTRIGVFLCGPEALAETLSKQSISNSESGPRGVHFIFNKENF
Assay [19] deals with NADPH oxidase 4 (Homo sapiens) (UniProt Q9NPH5). The assay can be described thus: NOX4-dependent H2O2 signal modulators, primary screen, NOX inhibitor project, cell-based, HEK293-NOX4, tetracycline-induced, Amplex Red fluorescence (AID 1160). As to conditions: 45 min, higher = more signal, called active from +8 up or from −8 down.
Chain of NADPH oxidase 4 (Homo sapiens) (Q9NPH5 whole entry, looked up): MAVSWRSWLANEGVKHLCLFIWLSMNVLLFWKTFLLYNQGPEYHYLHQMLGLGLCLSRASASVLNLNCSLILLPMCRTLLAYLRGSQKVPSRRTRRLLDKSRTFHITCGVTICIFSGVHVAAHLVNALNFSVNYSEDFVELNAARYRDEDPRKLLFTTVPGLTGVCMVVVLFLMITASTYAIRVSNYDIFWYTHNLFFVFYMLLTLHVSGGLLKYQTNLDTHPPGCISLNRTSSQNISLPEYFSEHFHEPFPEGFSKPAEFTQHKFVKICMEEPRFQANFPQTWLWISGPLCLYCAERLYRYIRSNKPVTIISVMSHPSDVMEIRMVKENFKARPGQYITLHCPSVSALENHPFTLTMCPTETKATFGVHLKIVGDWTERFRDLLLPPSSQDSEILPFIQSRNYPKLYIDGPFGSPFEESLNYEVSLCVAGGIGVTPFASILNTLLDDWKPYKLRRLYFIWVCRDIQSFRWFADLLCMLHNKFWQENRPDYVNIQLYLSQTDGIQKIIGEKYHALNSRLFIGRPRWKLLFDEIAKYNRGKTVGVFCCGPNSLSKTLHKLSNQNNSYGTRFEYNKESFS
The target in assay [20] is NADPH oxidase 5 (Homo sapiens) (UniProt Q96PH1). The assay is described as follows: NOX5-dependent H2O2 signal modulators, primary screen, NOX inhibitor project, cell-based, HEK293-NOX5, Amplex Red fluorescence (AID 1161). Conditions: HEK293-NOX5, ionomycin, 45 min, higher = more signal.
Chain of NADPH oxidase 5 (Homo sapiens) (Q96PH1 whole entry, looked up): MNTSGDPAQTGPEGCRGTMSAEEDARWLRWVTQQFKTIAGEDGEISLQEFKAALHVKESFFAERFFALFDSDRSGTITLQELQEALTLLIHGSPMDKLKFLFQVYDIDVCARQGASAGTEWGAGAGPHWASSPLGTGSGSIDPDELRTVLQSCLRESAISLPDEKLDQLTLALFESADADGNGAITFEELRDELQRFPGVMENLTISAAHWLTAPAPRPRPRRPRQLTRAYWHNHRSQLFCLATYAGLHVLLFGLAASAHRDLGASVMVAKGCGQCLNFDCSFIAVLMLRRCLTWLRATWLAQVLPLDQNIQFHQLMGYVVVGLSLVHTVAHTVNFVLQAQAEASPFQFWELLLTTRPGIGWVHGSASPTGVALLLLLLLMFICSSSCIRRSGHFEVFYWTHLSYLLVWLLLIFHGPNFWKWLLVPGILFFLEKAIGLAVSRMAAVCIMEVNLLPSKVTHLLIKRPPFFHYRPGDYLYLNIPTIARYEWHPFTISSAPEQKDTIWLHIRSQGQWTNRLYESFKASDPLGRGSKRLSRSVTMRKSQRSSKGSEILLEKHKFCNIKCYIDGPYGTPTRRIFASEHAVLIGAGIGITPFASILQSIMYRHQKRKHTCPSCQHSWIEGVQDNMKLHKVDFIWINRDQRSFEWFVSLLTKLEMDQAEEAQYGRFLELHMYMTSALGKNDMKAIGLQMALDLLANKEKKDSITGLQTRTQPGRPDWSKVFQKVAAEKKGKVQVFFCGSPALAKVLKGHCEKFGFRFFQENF

Chain of Streptavidin (Streptomyces avidinii) (P22629 whole entry, looked up): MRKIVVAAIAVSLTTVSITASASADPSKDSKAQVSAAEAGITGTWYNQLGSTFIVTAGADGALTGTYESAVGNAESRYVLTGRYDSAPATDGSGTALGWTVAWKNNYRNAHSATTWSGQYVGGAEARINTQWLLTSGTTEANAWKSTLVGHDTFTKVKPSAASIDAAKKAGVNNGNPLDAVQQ

As to `CCOC(=O)C[C@H]1[C@H](OC(=O)c2ccccc2-c2ccccc2)[C@@H](NC(=O)CC(C)C)c2cc(OCCCO)ccc2N1C(=O)c1ccccc1`, the composite z-score in [1] is 0.167; in assay [6], -0.31; in assay [7], -0.0178; with Torsin-1A (Homo sapiens) [8], -0.278; with Torsin-1A (Homo sapiens) [9] it was -0.161; in assay [10] it was 1.51. Besides, in [12], the composite z-score worked out at 0.0816. Further, the z-score is -0.715 (inactive) in assay [2]; -0.829 (inactive) in assay [3]; 1.94 (inactive) in assay [4]; -0.103 (inactive) in [5]; 0.822 (inactive) in [11]; 0.0883 (inactive) in [13]. Besides, the z-score is -1.7 (inactive) in assay [14]; -1.27 (inactive) in assay [15]; -2.84 (inactive) in assay [16]; 1.47 in assay [17]; 0.924 (inactive) in assay [18]; 0.899 (inactive) in assay [19]. In [20], this compound yielded a z-score of -1.19.

In the case of `[N-]=[N+]=NCc1ccccc1C[C@@]1(C(N)=O)N=C(c2ccc(OCCCO)cc2)O[C@@H]1c1ccccc1N=[N+]=[N-]`, the composite z-score in assay [1] is 0.336; in assay [6], 1.31; in assay [7], -0.145; with Torsin-1A (Homo sapiens) [8], 0.369; with Torsin-1A (Homo sapiens) [9], 0.409; in [10], -0.455. This compound also returned a composite z-score in assay [12] of 0.045. Further, the z-score in [2] is -3.18 (inactive); in assay [3], 1.33 (inactive); in [4], 1.01 (inactive); in assay [5] it was -0.626 (inactive); in assay [11], -1.04 (inactive); in assay [13] it was 32.4 (active). For the same compound, the z-score in assay [14] was 31.4 (active); in assay [15], 1.81 (inactive); in assay [16], 2.31 (inactive); in assay [17] it was -0.441; in [18], 0.0502 (inactive); in assay [19], -0.393 (inactive). Besides, in [20], the z-score was -1.89.

For the compound `C=C(CCCC)/C(=C/C[C@@H](OC(C)=O)c1ccc(OCCO)cc1)c1cc(C(=O)OC)ccc1OC`, the composite z-score is -0.0169 in assay [1]; 0.313 in assay [6]; -0.176 in [7]; 0.929 in the assay with Torsin-1A (Homo sapiens) [8]; 0.687 with Torsin-1A (Homo sapiens) [9]; 1.04 in assay [10]. Moreover, in assay [12], the composite z-score is -0.0518. Moreover, the z-score in assay [2] is -3.57 (inactive); in assay [3], 0.412 (inactive); in assay [4], 5.45 (inactive); in assay [5], 0.574 (inactive); in [11] it was -0.195 (inactive); in [13], 23.7 (active). Also, the z-score in assay [14] is 6.34 (inactive); in assay [15] it was 1.86 (inactive); in assay [16] it was 1.19 (inactive); in assay [17] it was -0.265; in assay [18] it was -0.958 (inactive); in [19], -1.43 (inactive). The same compound came in with a z-score in [20] of -1.98.

`O=C1c2ccccc2[C@@]2(Cc3ccccc3N(CC(F)(F)F)C2=O)[C@H](c2ccc(CO)cc2)N1Cc1ccccc1`: the composite z-score is 0.104 in [1]; 0.0298 in assay [6]; -0.149 in [7]; -0.118 with Torsin-1A (Homo sapiens) [8]; -0.175 with Torsin-1A (Homo sapiens) [9]; 1.82 in assay [10]. The same compound yielded a composite z-score in assay [12] of -0.0626. The z-score in [2] was -4.1 (inactive); in assay [3] it was -0.692 (inactive); in assay [4], -0.258 (inactive); in assay [5], -0.616 (inactive); in assay [11], -0.98 (inactive); in [13] it was -0.0567 (inactive). In addition, the z-score was -0.992 (inactive) in assay [14]; 0.11 (inactive) in assay [15]; -1.93 (inactive) in [16]; 2.33 in assay [17]; -2.06 (inactive) in assay [18]; -2.39 (inactive) in [19]. The z-score in assay [20] was -2.36.

(Values after PubChem BioAssay.)
